Binding signal data for one sequence are collected here from paper PMC7862700, “An all-to-all approach to the identification of sequence-specific readers for epigenetic DNA modifications on cytosine”.

Common to all, as to assay: DAPPL (digital affinity profiling via proximity ligation, sequencing); 10 mM Tris-HCl pH 7.5, 50 mM NaCl, 1 mM DTT, 4% glycerol, room temperature, 30 min; GST-TFs on glutathione beads, 16-mer random dsDNA library, 0.1% formaldehyde crosslink after washing; high values mean tight binding
Common to all, as to conditions: protein: recombinant; tags: N-terminal GST; dsDNA, one strand shown

The target of one assay is T1, FLI1 (Homo sapiens, UniProt Q01543 1-452).
T1 sequence: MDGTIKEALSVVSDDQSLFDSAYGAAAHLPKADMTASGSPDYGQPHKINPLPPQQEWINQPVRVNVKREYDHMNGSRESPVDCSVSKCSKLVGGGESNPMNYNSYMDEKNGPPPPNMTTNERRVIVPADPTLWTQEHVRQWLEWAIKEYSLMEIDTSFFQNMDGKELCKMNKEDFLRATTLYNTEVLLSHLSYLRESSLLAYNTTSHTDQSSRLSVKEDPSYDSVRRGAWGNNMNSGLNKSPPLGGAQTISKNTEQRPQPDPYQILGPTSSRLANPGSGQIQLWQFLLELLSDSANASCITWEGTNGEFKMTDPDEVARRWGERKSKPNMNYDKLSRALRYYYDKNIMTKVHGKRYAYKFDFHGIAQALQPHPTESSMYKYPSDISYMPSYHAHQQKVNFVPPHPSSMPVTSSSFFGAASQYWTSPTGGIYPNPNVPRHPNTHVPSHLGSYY
Summed up: (§1)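 Beads coated with glutathione captured GST-fused human transcription factors that had been expressed in yeast, and the factors were then given DNA barcodes and pooled with a tag-only sample. The pools were incubated with 200 nmole of a random double-stranded 16-mer DNA library in Tris/NaCl/DTT/glycerol buffer for 30 min at room temperature, washed, crosslinked with 0.1% formaldehyde and proximity-ligated with BsaI/T4 ligase at 37 °C for 1 h. PCR amplification and Illumina NextSeq500 sequencing came last. Binding signal is each hexamer's read frequency for a factor divided by its frequency for the tag-only sample.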

The target in the next assay is T2, ERG (Homo sapiens, UniProt P11308 1-479).
T2 sequence: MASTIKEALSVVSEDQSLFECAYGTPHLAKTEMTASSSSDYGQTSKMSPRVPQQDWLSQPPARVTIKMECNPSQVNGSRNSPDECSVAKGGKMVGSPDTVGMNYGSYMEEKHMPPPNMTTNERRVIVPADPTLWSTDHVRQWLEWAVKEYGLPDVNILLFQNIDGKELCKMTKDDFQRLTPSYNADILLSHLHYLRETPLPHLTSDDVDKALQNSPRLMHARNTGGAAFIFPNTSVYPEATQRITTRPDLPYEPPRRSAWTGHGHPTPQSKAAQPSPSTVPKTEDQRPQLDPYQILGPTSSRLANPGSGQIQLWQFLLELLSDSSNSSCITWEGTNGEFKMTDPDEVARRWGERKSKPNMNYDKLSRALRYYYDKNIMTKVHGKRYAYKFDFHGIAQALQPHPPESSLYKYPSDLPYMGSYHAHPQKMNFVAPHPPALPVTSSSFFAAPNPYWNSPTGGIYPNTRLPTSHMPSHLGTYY
In short, it runs like this: as §1

The target in a further assay is ELF1 (Homo sapiens, UniProt P32519 1-619). In short, it runs like this:
as §1

The target in the next assay is T3, EHF (Homo sapiens, UniProt Q9NZC4 1-300).
T3 sequence: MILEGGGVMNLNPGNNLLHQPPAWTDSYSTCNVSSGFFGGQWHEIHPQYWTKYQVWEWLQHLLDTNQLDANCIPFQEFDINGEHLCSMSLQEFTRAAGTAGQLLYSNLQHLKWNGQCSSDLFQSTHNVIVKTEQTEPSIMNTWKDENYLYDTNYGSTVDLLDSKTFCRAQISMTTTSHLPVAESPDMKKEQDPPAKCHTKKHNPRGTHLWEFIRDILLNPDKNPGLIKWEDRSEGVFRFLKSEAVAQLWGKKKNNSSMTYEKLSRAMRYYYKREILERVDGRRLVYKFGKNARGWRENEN
Summed up: as §1

A further assay deals with SPIB (Homo sapiens, UniProt Q01892 1-262). Summed up: as §1
The next assay has as its target ETV5 (Homo sapiens, UniProt P41161 1-510). Summed up:
as §1

In a further assay the target is T4, SPIC (Homo sapiens, UniProt Q8N5J4 1-248).
T4 sequence: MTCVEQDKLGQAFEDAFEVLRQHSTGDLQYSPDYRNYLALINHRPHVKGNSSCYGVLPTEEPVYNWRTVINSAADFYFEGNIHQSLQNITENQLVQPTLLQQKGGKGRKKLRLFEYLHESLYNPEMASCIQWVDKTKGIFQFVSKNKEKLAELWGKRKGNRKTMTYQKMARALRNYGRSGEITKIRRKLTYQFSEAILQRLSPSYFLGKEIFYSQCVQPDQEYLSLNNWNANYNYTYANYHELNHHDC
In short, it runs like this:
as §1

The target in a further assay is ELF4 (Homo sapiens, UniProt Q99607 1-663). Summed up:
as §1

For the next assay, the target named is ETV1 (Homo sapiens, UniProt P50549 1-477). Summed up:
as §1

The target of the next assay is T5, ERF (Homo sapiens, UniProt P50548 1-548).
T5 sequence: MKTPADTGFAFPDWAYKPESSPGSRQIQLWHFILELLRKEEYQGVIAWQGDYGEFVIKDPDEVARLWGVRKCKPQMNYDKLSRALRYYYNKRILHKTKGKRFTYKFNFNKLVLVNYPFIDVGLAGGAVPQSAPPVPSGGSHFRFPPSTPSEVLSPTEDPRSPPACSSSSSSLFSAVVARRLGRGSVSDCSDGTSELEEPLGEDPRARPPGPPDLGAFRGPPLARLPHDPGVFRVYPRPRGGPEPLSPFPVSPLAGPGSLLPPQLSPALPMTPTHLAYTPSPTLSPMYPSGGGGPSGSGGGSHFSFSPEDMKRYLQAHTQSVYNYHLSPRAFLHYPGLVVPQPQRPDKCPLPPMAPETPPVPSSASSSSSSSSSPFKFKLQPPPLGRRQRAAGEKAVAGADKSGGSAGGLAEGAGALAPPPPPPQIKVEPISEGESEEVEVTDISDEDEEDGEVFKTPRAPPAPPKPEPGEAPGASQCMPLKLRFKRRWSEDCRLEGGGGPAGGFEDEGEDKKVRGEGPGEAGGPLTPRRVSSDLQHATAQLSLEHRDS
Summed up: as §1

The target in another assay is T6, ETV3L (Homo sapiens, UniProt Q6ZN32 1-361).
T6 sequence: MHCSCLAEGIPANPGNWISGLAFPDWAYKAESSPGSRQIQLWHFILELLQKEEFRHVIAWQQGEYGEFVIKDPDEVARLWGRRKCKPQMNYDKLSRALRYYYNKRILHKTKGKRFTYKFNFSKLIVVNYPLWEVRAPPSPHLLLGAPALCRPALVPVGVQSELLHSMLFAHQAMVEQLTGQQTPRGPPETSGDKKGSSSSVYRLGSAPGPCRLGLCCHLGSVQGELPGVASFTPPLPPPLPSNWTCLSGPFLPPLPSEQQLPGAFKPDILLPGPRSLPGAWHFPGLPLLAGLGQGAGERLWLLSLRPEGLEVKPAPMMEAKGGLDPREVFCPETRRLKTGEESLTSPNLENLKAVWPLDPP
In short, it runs like this: as §1

The target of a further assay is T7, ELF5 (Homo sapiens, UniProt Q9UKW6-2 1-255).
T7 sequence: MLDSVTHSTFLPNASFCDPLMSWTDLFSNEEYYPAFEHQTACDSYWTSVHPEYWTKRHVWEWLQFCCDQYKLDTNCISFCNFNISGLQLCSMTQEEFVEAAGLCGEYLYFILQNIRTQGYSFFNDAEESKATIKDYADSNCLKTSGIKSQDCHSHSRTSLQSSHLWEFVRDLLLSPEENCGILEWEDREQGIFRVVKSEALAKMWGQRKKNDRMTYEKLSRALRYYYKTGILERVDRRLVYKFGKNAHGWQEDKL
In short, it runs like this: as §1

The target in a further assay is T8, ETV3 (Homo sapiens, UniProt P41162-2 1-143).
T8 sequence: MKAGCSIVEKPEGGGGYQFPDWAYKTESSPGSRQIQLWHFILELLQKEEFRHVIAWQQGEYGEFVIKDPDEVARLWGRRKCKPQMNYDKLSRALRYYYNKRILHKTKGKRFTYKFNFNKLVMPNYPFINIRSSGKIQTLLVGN
In short, it runs like this: as §1

Another assay has as its target ETV6 (Homo sapiens, UniProt P41212 1-452). In short, it runs like this: as §1

Chain of ELF4 (Q99607 whole entry): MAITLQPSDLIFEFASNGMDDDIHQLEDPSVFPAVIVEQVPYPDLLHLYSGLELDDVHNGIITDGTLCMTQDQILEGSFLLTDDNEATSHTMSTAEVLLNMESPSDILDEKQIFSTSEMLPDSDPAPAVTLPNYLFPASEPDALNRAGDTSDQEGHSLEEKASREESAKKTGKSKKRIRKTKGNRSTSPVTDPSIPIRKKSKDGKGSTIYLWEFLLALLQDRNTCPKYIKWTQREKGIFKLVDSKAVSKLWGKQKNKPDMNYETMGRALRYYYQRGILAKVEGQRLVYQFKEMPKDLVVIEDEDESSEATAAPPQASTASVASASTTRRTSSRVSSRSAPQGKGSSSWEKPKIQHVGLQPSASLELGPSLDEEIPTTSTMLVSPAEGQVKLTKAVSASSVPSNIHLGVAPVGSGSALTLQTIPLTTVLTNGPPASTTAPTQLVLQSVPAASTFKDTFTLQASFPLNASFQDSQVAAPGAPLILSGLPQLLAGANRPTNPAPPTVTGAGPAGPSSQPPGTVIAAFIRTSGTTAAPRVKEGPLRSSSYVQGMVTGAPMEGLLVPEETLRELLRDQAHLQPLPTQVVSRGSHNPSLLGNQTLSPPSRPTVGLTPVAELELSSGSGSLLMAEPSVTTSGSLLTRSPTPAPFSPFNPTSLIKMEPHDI
Chain of ETV5 (P41161 whole entry): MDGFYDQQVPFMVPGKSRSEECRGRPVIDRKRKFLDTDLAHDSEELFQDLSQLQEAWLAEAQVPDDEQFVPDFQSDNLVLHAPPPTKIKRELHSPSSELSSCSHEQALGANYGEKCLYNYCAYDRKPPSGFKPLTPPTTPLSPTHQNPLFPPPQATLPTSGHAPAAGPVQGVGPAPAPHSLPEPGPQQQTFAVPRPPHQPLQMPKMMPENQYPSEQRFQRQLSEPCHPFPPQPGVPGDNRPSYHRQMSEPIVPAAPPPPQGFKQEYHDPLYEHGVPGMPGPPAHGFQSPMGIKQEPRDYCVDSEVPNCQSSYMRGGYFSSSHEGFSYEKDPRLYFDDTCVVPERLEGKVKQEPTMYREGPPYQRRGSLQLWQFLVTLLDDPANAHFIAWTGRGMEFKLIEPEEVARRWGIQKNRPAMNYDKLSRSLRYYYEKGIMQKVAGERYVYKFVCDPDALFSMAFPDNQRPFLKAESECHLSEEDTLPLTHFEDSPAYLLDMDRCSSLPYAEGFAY
Chain of ETV1 (P50549 whole entry): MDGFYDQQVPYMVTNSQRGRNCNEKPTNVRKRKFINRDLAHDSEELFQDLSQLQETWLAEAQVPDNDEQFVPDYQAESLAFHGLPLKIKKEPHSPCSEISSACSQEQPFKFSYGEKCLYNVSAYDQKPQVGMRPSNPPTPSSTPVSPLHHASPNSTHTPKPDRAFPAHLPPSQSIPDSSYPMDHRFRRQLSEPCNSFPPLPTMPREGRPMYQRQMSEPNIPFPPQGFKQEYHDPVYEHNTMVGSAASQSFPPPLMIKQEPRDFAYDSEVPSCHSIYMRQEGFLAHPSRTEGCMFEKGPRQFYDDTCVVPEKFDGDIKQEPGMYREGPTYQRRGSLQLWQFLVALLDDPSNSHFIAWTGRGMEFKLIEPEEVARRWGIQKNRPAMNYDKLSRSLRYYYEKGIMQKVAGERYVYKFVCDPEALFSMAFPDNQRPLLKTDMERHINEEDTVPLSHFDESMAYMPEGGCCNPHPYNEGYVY
Chain of ELF1 (P32519 whole entry): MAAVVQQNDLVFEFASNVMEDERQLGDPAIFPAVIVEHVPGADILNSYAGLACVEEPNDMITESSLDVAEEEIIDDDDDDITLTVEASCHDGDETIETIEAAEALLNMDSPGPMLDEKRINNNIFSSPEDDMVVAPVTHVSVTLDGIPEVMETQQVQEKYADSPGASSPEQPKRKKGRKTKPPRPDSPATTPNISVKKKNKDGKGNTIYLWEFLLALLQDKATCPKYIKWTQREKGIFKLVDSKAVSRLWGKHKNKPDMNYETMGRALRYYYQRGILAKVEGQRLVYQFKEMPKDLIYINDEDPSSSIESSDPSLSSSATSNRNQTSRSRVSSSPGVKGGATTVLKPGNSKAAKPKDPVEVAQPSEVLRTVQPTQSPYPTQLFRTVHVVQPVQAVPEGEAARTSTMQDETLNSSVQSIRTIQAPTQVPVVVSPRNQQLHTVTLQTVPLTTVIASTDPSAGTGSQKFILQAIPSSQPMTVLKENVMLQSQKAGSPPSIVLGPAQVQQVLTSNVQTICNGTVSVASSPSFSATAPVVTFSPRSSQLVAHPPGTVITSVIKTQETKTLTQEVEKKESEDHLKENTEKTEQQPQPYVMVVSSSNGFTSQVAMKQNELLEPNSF
Chain of ETV6 (P41212 whole entry): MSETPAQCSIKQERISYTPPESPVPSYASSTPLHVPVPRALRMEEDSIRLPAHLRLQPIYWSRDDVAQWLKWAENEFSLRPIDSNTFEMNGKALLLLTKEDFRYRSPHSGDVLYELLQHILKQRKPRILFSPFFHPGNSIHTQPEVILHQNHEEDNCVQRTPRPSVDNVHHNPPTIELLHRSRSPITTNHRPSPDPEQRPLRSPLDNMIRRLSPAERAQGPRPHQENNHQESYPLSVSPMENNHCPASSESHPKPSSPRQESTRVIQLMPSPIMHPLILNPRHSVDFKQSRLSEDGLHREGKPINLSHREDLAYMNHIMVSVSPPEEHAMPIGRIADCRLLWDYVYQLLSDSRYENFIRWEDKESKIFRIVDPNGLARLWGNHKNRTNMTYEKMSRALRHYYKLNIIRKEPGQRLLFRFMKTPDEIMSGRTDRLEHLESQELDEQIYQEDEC
Chain of SPIB (Q01892 whole entry): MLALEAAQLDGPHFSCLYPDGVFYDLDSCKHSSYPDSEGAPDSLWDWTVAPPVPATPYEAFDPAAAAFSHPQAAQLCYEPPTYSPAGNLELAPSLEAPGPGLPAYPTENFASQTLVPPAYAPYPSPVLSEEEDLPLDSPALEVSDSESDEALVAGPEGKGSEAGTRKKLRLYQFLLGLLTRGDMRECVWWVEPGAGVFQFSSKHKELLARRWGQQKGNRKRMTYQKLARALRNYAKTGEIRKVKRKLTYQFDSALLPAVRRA

On to CACGGA, for which the binding signal in the assay with FLI1 was 1.03 fold enrichment (6-mer frequency, TF over GST control); with ERG, 1.04 fold enrichment (6-mer frequency, TF over GST control); with ELF1, 1.04 fold enrichment (6-mer frequency, TF over GST control); with EHF, 1.1 fold enrichment (6-mer frequency, TF over GST control); in the assay with SPIB it was 1.05 fold enrichment (6-mer frequency, TF over GST control); with ETV5 it was 1.05 fold enrichment (6-mer frequency, TF over GST control). Also, the binding signal with SPIC was 1.06 fold enrichment (6-mer frequency, TF over GST control); with ELF4 it was 1.03 fold enrichment (6-mer frequency, TF over GST control); with ETV1, 1.06 fold enrichment (6-mer frequency, TF over GST control); with ERF, 1.01 fold enrichment (6-mer frequency, TF over GST control); with ETV3L, 1.04 fold enrichment (6-mer frequency, TF over GST control); with ELF5, 1.29 fold enrichment (6-mer frequency, TF over GST control). Besides, the binding signal was 1.22 fold enrichment (6-mer frequency, TF over GST control) with ETV3 and 1.09 fold enrichment (6-mer frequency, TF over GST control) with ETV6.
